PubChem BioAssay (NCI)
Compounds without any hit were thinned out: in the full panel of roughly 83,000, 20% have a hit.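 The endpoint reported here, percent growth, reads 100 for growth as untreated, 0 for no net growth and -100 for all cells dead.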 Values without a mark were called inactive. The source made the active and inactive calls. The calls were made as follows: active = growth percent below 10; inactive = the rest.

Key:
Test in all cases: NCI-60 one-dose screen, 48 h (100 = growth as untreated, 0 = no growth, -100 = all killed)
Settings in all cases: 10 µM unless noted
T-47D breast = system: T-47D breast
MDA-MB-435 melanoma = system: MDA-MB-435 melanoma
SW-620 colon = system: SW-620 colon
MCF7 breast = system: MCF7 breast
HCT-116 colon = system: HCT-116 colon
HCC-2998 colon = system: HCC-2998 colon
KM12 colon = system: KM12 colon

| Compound | growth (T-47D breast) | growth (MDA-MB-435 melanoma) | growth (SW-620 colon) [%] | growth (MCF7 breast) [%] | growth (HCT-116 colon) | growth (HCC-2998 colon) | growth (KM12 colon) [%] |
| --- | --- | --- | --- | --- | --- | --- | --- |
| COc1ccc(C(C(=O)O)c2ccc(OC)cc2)cc1 | 118% | 115% | 107 | 101 | 108% | 116% | 111 |
| C[C@@H](NC(=O)[C@@H](CC(=O)N1CCC(N2CCCCC2)CC1)N1C(=O)[C@@H](N2C(=O)OC[C@@H]2c2ccccc2)[C@H]1/C=C/c1cccc(Cl)c1)c1ccccc1 | 29.9% | 1.09% (active) | 66.3 | 20.8 | 53.7% | 28.5% | 71.3 |
| Brc1ccc2c(c1)CN(C1CCCCC1)CO2 | 96.2% | 103% | 100 | 106 | 108% | 102% | 100 |
| O=[N+]([O-])c1cc(CCl)ccc1OCCBr | 88.3% | 104% | 106 | 89.7 | 93.9% | 104% | 113 |
| Nc1nc(Nc2ccccc2)c2ncn(Cc3ccc4c(c3)OCO4)c2n1 | 33.8% | -23.4% (active) | 23.1 | 21.3 | 35.2% | 71% | 26.2 |
| CCCCCCNC(=O)Nc1ncnc2c1ncn2-c1ccccc1 | 66.6% | 102% | 95.9 | 89.4 | 90.2% | 118% | 108 |
| C[C@]12CCc3c(ccc4cc(O)ccc34)[C@@H]1CC[C@H]2O | 91.8% | 80.1% | 99.1 | 116 | 102% | 107% | 98.1 |
| N#Cc1ccc(-c2ccc(COc3ccc(CC4SC(=O)NC4=O)cc3)cc2)cc1 (configuration not stated) | 35.8% | 45.4% | 80.1 | 38.1 | 42.5% | 83.2% | 61.9 |
| CC(=O)O.CC(=O)O.O.[Fe] | 97.7% | 128% | 98.3 | 111 | 108% | 115% | 104 |
| COc1ccc2c(c1)c(-c1noc(-c3cn(C)c4ncc(F)cc34)n1)cn2C | 76.8% | 77.1% | 82 | 54.6 | 80.7% | 90% | 87.8 |
| CCN(CCO)CCC(=O)c1ccc([N+](=O)[O-])cc1 | 90.6% | 111% | 113 | 98.6 | 112% | 97.4% | 102 |
| CC1Cc2c(ncnc2-n2cnc3ccccc32)N(C)c2ccccc21 (configuration not stated) | 33.3% | -23.7% (active) | 17.7 | 18.2 | 21.3% | 64.8% | 27.8 |
| Cc1ccc(N)c(O)c1 | 94.1% | 102% | 92.2 | 83.5 | 85.2% | -4.78% (active) | 99.5 |
| O=C(Nc1cc(-c2cccnc2)nc(NCCCN2CCOCC2)n1)c1cc(Br)cc(C(F)(F)F)c1 | 46.4% | 9.55% (active) | 75.4 | 38.6 | 35.7% | 37.8% | 80 |
| O=C(Nc1ccc(Nc2ccncc2)cc1)c1ccc([N+](=O)[O-])cc1 | 29.7% | 79.5% | 30.5 | 51.6 | 27.3% | 66.7% | 79.5 |
| COc1ccc(NC(=O)Nc2ccc(-c3cccnc3)cc2N2CCC(CO)CC2)cc1 | 68.8% | 26% | 65.2 | 31.8 | 12.5% | 42% | 38.8 |
| C#CCC(C(=O)OCC)C(=O)OCC | 114% | 97.8% | 106 | 98 | 105% | 101% | 106 |
| COCCCNc1nc(NC(=O)c2cc(OC)cc(OC)c2)cc(-c2cccnc2)n1 | 63.8% | 100% | 101 | 97.8 | 90.3% | 110% | 103 |
| CCCn1ccnc1C(O)c1ccc(OCc2ccccc2)c(OC)c1 (configuration not stated) | 83.3% | 94.3% | 98 | – | 92.6% | 95.8% | 101 |

| Compound | growth (T-47D breast) | growth (MDA-MB-435 melanoma) | growth (SW-620 colon) [%] | growth (MCF7 breast) [%] | growth (HCT-116 colon) | growth (HCC-2998 colon) | growth (KM12 colon) [%] |
| --- | --- | --- | --- | --- | --- | --- | --- |
| COc1cc(NCc2ccccc2O)c2ncccc2c1 | 90.4% | 103% | 102 | 95.2 | 64% | – | 103 |
| COc1ccc(C(=O)c2nccc3cc(OC)c(OC)cc23)cc1OC | 79.4% | 119% | 96 | 93.2 | 92.9% | – | 104 |
| O=C(CCCCCCSc1nc(-c2ccc(Cl)cc2)cc(-c2ccc(Cl)cc2)n1)NO | 13.2% | 43.5% | 35.8 | 14.5 | 18.4% | – | 47.4 |
| O=C1COCCN1c1ccc(NCc2cn(Cc3cccc4ccccc34)c3ccccc23)cc1 | 43.1% | 98% | 83 | 63.4 | 39.3% | – | 96.5 |
| COc1ccc(-c2cc(-c3ccc(Cl)cc3)nc(SCCCCCCC(=O)NO)n2)cc1 | -2.44% (active) | 39.2% | 25.5 | 22.1 | 14.9% | – | 45.9 |
| Cn1cc(-c2noc(-c3cn(C)c4ncc(F)cc34)n2)c2cc(Br)ccc21 | 25.2% | 72.3% | 57.3 | 51.8 | 32.7% | 107% | 58.1 |
| CCOc1ccc2sc(NS(=O)(=O)c3ccc(N)cc3)nc2c1 | 122% | 107% | 115 | – | 110% | 107% | 105 |
| Nc1nc(Nc2ccccc2)c2ncn(Cc3cc4c(cc3Br)OCO4)c2n1 | 72.3% | -16.9% (active) | 20.5 | – | 7.79% (active) | 23% | 11.6 |
| O=C(CCN1CCCCC1)c1ccc2ccccc2c1 | 91% | 110% | 107 | 87.8 | 103% | 109% | 102 |
| CC1Cc2c(Cl)ncnc2N(C)c2ccccc21 (configuration not stated) | 42.5% | 14.9% | 14 | 14.1 | 12.9% | – | 11.3 |
| CCCCCC1CCCCN1C(=O)OCCCC (configuration not stated) | 99.1% | 105% | 111 | 96.7 | 109% | – | 104 |
| O=C(N/N=C\c1cc(Cl)ccc1O)N/N=C/c1cc(Cl)ccc1O | 49.6% | 47.7% | 42.3 | 46.2 | 16% | 46.1% | 44.4 |
| O=C(O)c1cn(C2CC2)c2cc(N3CCN(Cc4cc(Cl)ccc4O)CC3)c(F)cc2c1=O | 67.4% | 74.2% | 83.6 | 54.6 | 72.3% | 82.4% | 62.5 |
| Cn1cc(-c2noc(-c3cn(C)c4ncccc34)n2)c2cc(Cl)ccc21 | 54.2% | 87% | 89 | 62.1 | 94.1% | 99.8% | 103 |
| CCOC(=O)CCC[P+](c1ccccc1)(c1ccccc1)c1ccccc1 | 27.5% | 60.4% | 84.7 | 59.7 | 63.4% | 56.3% | 44.7 |
| CN(C)Cc1ccc[nH]1 | 83.5% | 110% | 94.6 | 97.9 | 77.5% | – | 108 |
| O=C(N[C@@H]1CCCc2ccccc21)[C@H](CCC(=O)N1CCN(C2CCCCC2)CC1)N1C(=O)[C@@H](N2C(=O)OC[C@@H]2c2ccccc2)[C@H]1/C=C/c1ccccc1 | 44.4% | 9.89% (active) | 37.7 | 16.5 | 23.8% | – | 35.5 |
| COc1cc2c(cc1OC(C)=O)C(=O)CCCC2 | 101% | 102% | 95.8 | – | 82.6% | -10.1% (active) | 106 |
| OC(c1ccc(Cl)cc1)(c1ccc(Cl)cc1)C(O)(c1ccc(Cl)cc1)c1ccc(Cl)cc1 | 32.9% | 29.3% | 44.4 | 49.7 | 7.19% (active) | – | 24.2 |
